Laboratory results published in the supplement of paper PMC3334620.
Over roughly 33,000 sequences, “E-score (-0.5 to 0.5)” has its median near -0.0034; the highest 2% begin near 0.25. The list comes from a sample in which the highest values are over-represented; it also holds similar and randomly drawn sequences.

What follows are sequences tested against T1, Yap3 (UniProt P38749) (assay: PBM E-score (8-mer binding enrichment) (E-score (-0.5 to 0.5)); higher = stronger / more preferred TF binding). Conditions: protein concentration: 100 nM; construct: GST-full length.
T1 sequence: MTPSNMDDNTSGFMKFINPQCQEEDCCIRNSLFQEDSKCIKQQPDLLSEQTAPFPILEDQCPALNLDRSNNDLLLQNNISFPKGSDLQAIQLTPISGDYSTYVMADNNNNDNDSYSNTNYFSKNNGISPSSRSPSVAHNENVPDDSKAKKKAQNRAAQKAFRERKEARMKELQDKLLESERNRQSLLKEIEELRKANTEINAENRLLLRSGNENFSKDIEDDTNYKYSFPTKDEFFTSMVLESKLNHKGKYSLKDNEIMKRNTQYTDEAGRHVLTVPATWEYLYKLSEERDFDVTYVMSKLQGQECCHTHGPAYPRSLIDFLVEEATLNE
Procedure: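 Universal 'all 10-mer' protein binding microarrays (Agilent AMADID 015681) probed with GST-tagged S. cerevisiae TFs (full-length or DBD) made by in vitro transcription/translation (PURExpress), about 100-200 nM. Bound TF was detected with fluorescent anti-GST. Each ungapped 8-mer (which stands for itself and its reverse complement) is scored by the PBM enrichment score (E-score), a modified Wilcoxon-Mann-Whitney statistic from -0.5 to +0.5, computed with the Universal PBM Analysis Suite. Scale: above 0.35 generally sequence-specific binding.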

Row | Sequence | PBM E-score
1 | CAAAGTCA | 0.0697
2 | ATGCATTA | 0.333
3 | GTACGTAC | 0.0261
4 | ATAATTTC | 0.17
5 | CAATATGA | 0.174
6 | ATCTTCTA | 0.0985
7 | ATTACGTC | 0.33
8 | GTGTAACA | -0.00489
9 | AACTATAT | 0.309
10 | TTAATAAA | 0.372
11 | CCGATGTC | 0.0178
12 | AATTACAA | 0.151
13 | CGGTTACC | -0.159
14 | ACGAGGCT | 0.117
15 | CTCCAGGC | -0.0968
16 | ACTACGTG | -0.166
17 | AAACAAAA | 0.185
18 | TACAAATA | 0.299
19 | AGATTACG | 0.213
20 | ACATATTG | 0.11
21 | TATAACCA | 0.269
22 | GTTATAGA | 0.0873
23 | CTAATTCA | 0.112
24 | AGAGAGGA | -0.261
25 | AGCCCGCA | -0.123

Row | Sequence | PBM E-score
26 | AATAAAGA | 0.156
27 | ACCTAGTA | -0.119
28 | TAATTGCA | 0.195
29 | ATCTAGAT | -0.0211
30 | CTATATAG | 0.121
31 | AGCTGTAA | 0.0402
32 | AGAGGAAG | -0.0758
33 | TGACGTAA | 0.368
34 | ACTAATGA | 0.264
35 | AAAATAGT | 0.12
36 | GCTCACAA | 0.0362
37 | TCAAAGAA | -0.0713
38 | AATATTTA | 0.295
39 | GATTAATA | 0.367
40 | ATAAAAGG | -0.011
41 | TCATATGA | 0.317
42 | ATGCCGTC | -0.0725
43 | AAGACAAG | 0.045
44 | GATTACGC | 0.108
45 | ACGATCAA | 0.0848
46 | AATATATT | 0.331
47 | CCTGAACG | -0.154
48 | ATCTGGAG | -0.165
49 | ACACCCTG | -0.133
50 | CATTACTA | 0.292

Row | Sequence | PBM E-score
51 | ATCTCTGC | 0.0777
52 | CAACATAC | 0.0807
53 | ATATTACC | 0.276
54 | AGCACGCC | -0.157
55 | ACTACGAA | 0.099
56 | CTTACGTC | 0.0927
57 | CCTGTAAA | -0.0789
58 | AGCATGAC | -0.037
59 | GCACTTAC | 0.0227
60 | GGAAGGTA | -0.0252
61 | GTTGTTAA | 0.298
62 | CGATGGGC | -0.18
63 | ATTTTATG | 0.21
64 | ATCGACAT | 0.0988
65 | ACTTGCTA | -0.0697
66 | AATTACGA | 0.33
67 | GATTTCCC | 0.124
68 | CATTTATC | 0.198
69 | CGTACAAA | 0.108
70 | CATATAAG | 0.113
71 | ACGTATTA | 0.282
72 | CCATTTGA | -0.0292
73 | TTGGCCAA | -0.0814
74 | TGAGCTCA | 0.0969
75 | AAGTATCA | 0.052

Row | Sequence | PBM E-score
76 | ACAGACAC | -0.0498
77 | GGACCAAC | -0.182
78 | GGGTAATA | 0.0455
79 | ACTACCTG | 0.0736
80 | GCTAATCA | 0.164
81 | AGAGGTAC | -0.248
82 | GCGGTAGA | 0.00783
83 | CGACCCAC | -0.219
84 | CGCTCGAG | 0.0723
85 | GAGGCACA | -0.0567
86 | GATAAATA | 0.233
87 | ATTCACAA | 0.294
88 | CATAAAAC | 0.0691
89 | AAATTACT | 0.304
90 | AGTCGACG | 0.23
91 | GCTGTGCA | -0.205
92 | CTTCGTTC | 0.0138
93 | TTAGTCAA | 0.27
94 | AAGTCCGC | -0.104
95 | AGCAACGC | -0.0123
96 | ACTTTATC | 0.169
97 | AGATCACG | 0.128
98 | CCGCAAAA | 0.076
99 | AAAATATC | 0.257
100 | GAGTCTAA | 0.00387

Row | Sequence | PBM E-score
101 | AAATTCCA | 0.269
102 | AAAATATG | 0.256
103 | ACCCCCAT | -0.246
104 | ATGACGTG | 0.127
105 | CGAGTACG | -0.147
106 | CTTTGTCA | 0.15
107 | CCTACACG | -0.251
108 | CAAGGGGG | -0.226
109 | TCAAGCAA | -0.15
110 | CCACCAGC | -0.0909
111 | GGCACTAA | 0.107
112 | AGTTGTGA | 0.108
113 | GCAGATAA | -0.0214
114 | ACTATTAT | 0.123
115 | ACTTGTCT | -0.0439
116 | ACTGACCG | -0.0919
117 | ATTGCAGG | 0.073
118 | AATCATGA | 0.275
119 | ACAGAGAT | 0.0805
120 | ATTAATCG | 0.191
121 | ACACGGAA | 0.0309
122 | AAGAGAGG | -0.163
123 | ACAAGGAT | 0.113
124 | CAAATATA | 0.0799
125 | TAAGAACA | 0.326

Row | Sequence | PBM E-score
126 | GACACCGA | -0.136
127 | CTTATTTA | 0.11
128 | CATACGAC | 0.0835
129 | GAGCGACA | 0.0223
130 | AAGCTGAG | 0.0158
131 | ACTAATTA | 0.362
132 | CGTAATCC | 0.285
133 | CTGACGTA | 0.0592
134 | CTAAGTCA | 0.024
135 | AGCCAACG | 0.0109
136 | ACTAAGAT | 0.255
137 | GAAAACAA | 0.199
138 | GTTATTTA | 0.165
139 | TAACGGAA | 0.276
140 | ATATTACG | 0.412
141 | CTATTACC | -0.0641
142 | GATTTTAC | 0.161
143 | GCAGTGAA | 0.225
144 | GGCGACAA | -0.181
145 | CCAATGAG | -0.0674
146 | CCGTGAGA | -0.162
147 | TCGAAGAA | -0.0713
148 | CCTCGCAC | -0.133
149 | CCGAGAGG | -0.18
150 | ATTACGCC | 0.0197

Row | Sequence | PBM E-score
151 | ATTCATTA | 0.174
152 | AACAAAAA | 0.307
153 | AGTATTAT | 0.1
154 | ATCACGTA | 0.311
155 | TATGGCCA | 0.0682
156 | AGAATATA | 0.14
157 | AACGTAAT | 0.353
158 | GGATAACA | 0.116
159 | ATTTCGAG | 0.141
160 | GTGAAATA | 0.0605
161 | AATGTAAG | 0.307
162 | ATTGCAAT | 0.283
163 | TTACCTAA | 0.281
164 | AATGCATA | 0.0923
165 | AGATCGCG | 0.0544
166 | TAAAGATA | 0.254
167 | CATATTTC | 0.0493
168 | CTTATGAA | 0.0398
169 | GTATTAGA | 0.217
170 | AGGAAGAT | 0.13
171 | CACAGCAA | 0.103
172 | CTGACACC | -0.174
173 | ATTACTCA | 0.299
174 | TATATGGA | 0.108
175 | AATAGCGA | 0.24

Row | Sequence | PBM E-score
176 | GAATCAAA | 0.0372
177 | CCCCATCC | -0.233
178 | ATTTTATA | 0.331
179 | ATGAATGC | 0.0737
180 | CTATGATA | 0.0744
181 | ACGGAAAG | 0.144
182 | CGCTCAAG | -0.114
183 | ATTAATAC | 0.201
184 | CTTGTTAC | 0.0269
185 | GGCTGGGA | -0.103
186 | ATGGTATG | 0.00998
187 | GACAGGTC | -0.226
188 | AATTAGTG | 0.269
189 | CAAATGAA | 0.14
190 | AGAATTTC | -0.00706
191 | GTCATCCA | 0.0539
192 | GAACGCTC | -0.11
193 | ATTTGATA | 0.273
194 | ACATTTTC | 0.125
195 | ACTACGTC | -0.0702
196 | CTATCATA | 0.12
197 | AATATTCG | 0.223
198 | AGACAATA | 0.339
199 | AATACAAG | 0.24
200 | AGAGTTAG | -0.0808

Row | Sequence | PBM E-score
201 | GCGCCCAC | -0.0948
202 | AGCAAACT | 0.158
203 | GCCGTATA | 0.141
204 | AGTAAATA | 0.26
205 | GATCAACA | -0.0544
206 | CGATGGCA | -0.145
207 | TAAACTAA | 0.282
208 | AAATTCGT | 0.312
209 | CAATATGG | -0.00272
210 | AAATTAGT | 0.283
211 | CTCCTTCC | -0.171
212 | AGAAGGTA | 0.28
213 | CAAGACAA | 0.0625
214 | AATCGCGT | 0.156
215 | CCTAATTA | 0.136
216 | ACCGTCGG | -0.163
217 | GCTTCTCA | -0.0894
218 | CTTGAAAC | 0.177
219 | ACCAGACC | -0.206
